# Laboratory results taken from the supplement of paper PMC9925115.
# Where a name gives a salt, the structure may show the parent alone. ± gives the uncertainty stated by the source.
# What was measured:
# FLX1 = experiment: cell viability z-score within plate (CellTiter-Glo), mean of 3 biological replicates; higher = higher viability relative to plate (less growth inhibition); conditions: 2 µM; time (hr): 120
# Experimental: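 FLX1 fibrolamellar carcinoma cells (DNAJB1-PRKACA fusion), 600 cells/well in 384-well plates, treated with a Selleck kinase inhibitor library (L1200) at 2 uM for 5 days (120 hr); viability by CellTiter-Glo. A z-score was computed within each plate and averaged over three biological replicates.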
# [1] = system: FLX1 + dox-induced PRKAR1A G325D; experiment: difference in log2 fold change of viability vs plate median (dox-induced PRKAR1A G325D minus uninduced); higher = compound less effective when PKA is inhibited; conditions: concentration: not stated (2 or 5 uM); 5 days
# Experimental: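 For each plate a log2 fold change vs the plate median was derived, and the values without dox were subtracted from those with dox, averaged over three biological replicates.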
Structure (SMILES),cell viability z-score within plate (FLX1),difference in log2 fold change of viability [1]
CN(C)CCOc1ccc(-c2nc(-c3ccncc3)c(-c3ccc4c(c3)CC/C4=N\O)[nH]2)cc1,0.259 ± 0.2,-1.73
"CN1CCN(c2ccc3nc(-c4c(N)c5c(F)cccc5[nH]c4=O)[nH]c3c2)CC1 [Dovitinib (TKI-258, CHIR-258)]",0.442 ± 0.46,0.0764
CO[C@H]1C[C@@H]2CC[C@@H](C)[C@@](O)(O2)C(=O)C(=O)N2CCCC[C@H]2C(=O)O[C@H]([C@H](C)C[C@@H]2CC[C@H](n3cnnn3)[C@H](OC)C2)CC(=O)[C@H](C)/C=C(\C)[C@@H](O)[C@@H](OC)C(=O)[C@H](C)C[C@H](C)/C=C/C=C/C=C/1C [Zotarolimus(ABT-578)],0.264 ± 0.45,0.358
N[C@@H]1CCCN(c2c(/C=C3\SC(=O)NC3=O)cccc2-c2ccccc2)C1,0.166 ± 0.49,0.132
O=c1ncn2nc(Sc3ccc(F)cc3F)ccc2c1-c1c(Cl)cccc1Cl,-3.62 ± 2.1,2.06
CNc1nc(Nc2cnn([C@H]3CCN(C4COC4)C[C@@H]3F)c2Cl)ncc1C(F)(F)F,-0.856 ± 0.51,-0.177
CO[C@H]1C[C@@H]2CC[C@@H](C)[C@@](O)(O2)C(=O)C(=O)N2CCCC[C@H]2C(=O)O[C@H]([C@H](C)C[C@@H]2CC[C@@H](OC(=O)C(C)(CO)CO)[C@H](OC)C2)CC(=O)[C@H](C)/C=C(\C)[C@@H](O)[C@@H](OC)C(=O)[C@H](C)C[C@H](C)/C=C/C=C/C=C/1C,-0.0698 ± 1.1,0.457
COc1cc2ncnc(Nc3ccc(Cl)cc3F)c2cc1OC,1.18 ± 0.67,-0.233
O=C(Nc1cc(C(F)(F)F)cc(C(F)(F)F)c1)c1cc(Cl)ccc1O,-0.692 ± 0.5,-0.138
N#Cc1c(Oc2ccc(F)c(NC(=O)Cc3cccc(C(F)(F)F)c3)c2)ccc2nc(NC(=O)C3CC3)sc12,0.529 ± 0.94,-0.168
C=CC(=O)N1CCC[C@@H](n2nc(-c3ccc(Oc4ccccc4)cc3)c3c(N)ncnc32)C1,0.337 ± 0.4,-2.14
O=C(Nc1cccc(Cl)c1)Nc1ncc(CCNc2ncnc3ccsc23)s1 [SNS-314 Mesylate],-2.37 ± 0.38,-0.153
O=C1NCCc2[nH]c(-c3ccncc3)cc21,0.309 ± 0.59,0.179
CCCCCCCCc1ccc(CCC(N)(CO)CO)cc1 [Fingolimod (FTY720) HCl],0.096 ± 0.62,0.301
CC(C)NC[C@@H](C(=O)N1CCN(c2ncnc3c2[C@H](C)C[C@H]3O)CC1)c1ccc(Cl)cc1 [Ipatasertib (GDC-0068)],1.05 ± 0.14,0.54
FC(F)(F)c1ccc(/C=C/c2nc(COc3ccc(CCCCn4ccnn4)cc3)co2)cc1 [Mubritinib (TAK 165)],-0.952 ± 0.95,0.102
O=C(NC[C@H](O)CO)c1ccncc1Nc1ccc(I)cc1F,-0.968 ± 0.82,-1.7
Cc1cc(Nc2cc(CN3CCOCC3)c3nc(C)c(Cc4ccc(Cl)cc4F)n3n2)n[nH]1,0.049 ± 0.54,-1.14

Structure (SMILES),cell viability z-score within plate (FLX1),difference in log2 fold change of viability [1]
C=CC(=O)Nc1cccc(Sc2nc(Nc3ccc(N4CCN(C)CC4)cc3)ncc2Cl)c1,0.081 ± 0.26,0.0442
N#C/C(=C(/N)Sc1ccc(N)cc1)c1ccccc1C(F)(F)F,-0.253 ± 0.36,0.1
Oc1c2ccccc2c2c3c(cccc13)N=N2,0.48 ± 0.65,0.149
CCC(=O)Nc1cccc(Oc2nc(Nc3ccc(N4CCN(C)CC4)cc3OC)ncc2Cl)c1,0.708 ± 0.11,-0.831
O=C1NC(=O)C(c2cnc3ccccn23)=C1c1cn2c3c(cc(F)cc13)CN(C(=O)N1CCCCC1)CC2,1.17 ± 1.1,0.116
Cc1cc(C(C)Nc2ccccc2)c2nc(N3CCOCC3)cc(=O)n2c1 (stereo not given),-0.144 ± 0.28,0.222
C[C@]1(O)C[C@@H](c2nc(-c3ccc4ccc(-c5ccccc5)nc4c3)c3c(N)nccn32)C1 [Linsitinib (OSI-906)],0.624 ± 0.4,0.468
NC1(c2ccc(-c3nc4ccn5c(=O)[nH]nc5c4cc3-c3ccccc3)cc2)CCC1,-0.0746 ± 0.54,0.0391
CN1CCCN(C(=O)c2cccc(-c3ccc(/C=C4/C(=O)Nc5ccc(Cl)cc54)o3)c2)CC1,0.408 ± 0.47,-0.148
NC(=O)c1ncn([C@@H]2O[C@H](CO)[C@@H](O)[C@H]2O)c1N [AICAR (Acadesine)],0.371 ± 0.82,-0.0733
O=C(O)c1ccc(Nc2ncc3c(n2)-c2ccc(Cl)cc2C(c2c(F)cccc2F)=NC3)cc1,1.2 ± 0.42,-0.0396
CN1CCN(c2ccc3nc(-c4c(N)c5c(F)cccc5[nH]c4=O)[nH]c3c2)CC1 [Dovitinib (TKI-258) Dilactic Acid],0.322 ± 0.38,-0.364
OCCn1cc(-c2cnc3nnn(Cc4ccc5ncccc5c4)c3n2)cn1,0.158 ± 1.6,-0.172
COc1cccc(-c2cc(=O)c3ccccc3o2)c1N,0.538 ± 0.2,-0.103
S=C(NCc1ccc2c(c1)OCO2)N1CCN(c2ncnc3c2oc2ccccc23)CC1 [Amuvatinib (MP-470)],-0.826 ± 0.77,0.22
CN1CCN(CCOc2cc(OC3CCOCC3)c3c(Nc4c(Cl)ccc5c4OCO5)ncnc3c2)CC1 [Saracatinib (AZD0530)],0.194 ± 0.28,-1.34
C[C@H](NC(=O)/C(C#N)=C/c1cccc(Br)n1)c1ccccc1,0.427 ± 0.59,-0.381
